# Source: the supplement of paper PMC10681739
# Target: T1, ETS1 (UniProt P14921)
# T1 sequence: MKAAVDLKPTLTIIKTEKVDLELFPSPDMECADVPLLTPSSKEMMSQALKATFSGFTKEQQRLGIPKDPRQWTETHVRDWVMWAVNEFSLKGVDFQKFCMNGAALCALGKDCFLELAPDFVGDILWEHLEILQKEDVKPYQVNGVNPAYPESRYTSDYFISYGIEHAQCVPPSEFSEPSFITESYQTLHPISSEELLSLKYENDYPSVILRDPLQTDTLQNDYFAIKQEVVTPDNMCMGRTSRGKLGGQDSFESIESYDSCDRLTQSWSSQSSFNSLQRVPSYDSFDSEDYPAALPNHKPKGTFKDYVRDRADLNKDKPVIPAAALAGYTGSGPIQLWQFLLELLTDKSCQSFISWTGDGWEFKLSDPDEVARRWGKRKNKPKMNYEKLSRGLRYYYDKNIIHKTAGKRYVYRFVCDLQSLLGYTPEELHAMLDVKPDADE
# Test: ETS1 binding intensity (PBM fluorescence), ETS1 alone (arbitrary fluorescence units); higher = stronger binding
# Conditions: ETS1 concentration 1 nM; RUNX1 concentration 0 nM
# Method: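 Cooperative genomic-context PBM: 36-bp genomic probes with neighbouring ETS1 and RUNX1 sites, double-stranded on Agilent 4x180k arrays. Full-length recombinant human ETS1 (1 nM) was incubated alone or with RUNX1 (25 nM) and detected with anti-ETS1 antibody plus Alexa488 secondary. Value is the median fluorescence intensity over 4 replicate spots; the ETS1+RUNX1 data were normalised to the ETS1-only data using probes without RUNX1 sites. The 36-bp variable region sits on the array probe with constant linker/primer flanks that are not printed.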
row,Sequence,ETS1 binding intensity
1,GAGTGGGGGTGGGGAGGAAGCCACAGGGCCGGGCTG,624
2,GCCAGGAGGACTTCCGGGTGGGTGTGGTATCTGCGA,1320
3,CTTTTCCATGCAGGAAGTGGTTTTTAGAGTGTAGAG,7750
4,GGGGCGCTGCGCAGGAAGCCGCAGTCCCTCTGCGGA,930
5,GTTAGAGGAAGAGGAAGCGGTCAAGAGATCGTCACA,956
6,TTCTCCACTTCCTTCTTTACCTCACCTACCACATAA,568
7,CTCACCCCTGGAGGATGTGGGTTTCCAGGCTGACAG,836
8,CTGCAGACAGGAGGATGTGGGCTTGCGCGCAAACAG,675
9,TGCTTTTCAGGTGCAGGAAGTGGTTTGCCTTTGCCC,7810
10,CCGGGACAGGAAGAGGCTGGGGACCGCGGCGAAGGT,1440
11,AGGGCTGAAACAGGATGTGGTGAGTGAGGTAGGGTG,6020
12,TTCTGTAGCTTAGGATGTGGGTTTCTTTGTTTCTGA,452
13,AGGCCCCGCCCCTTCCGCCCACAGAGCCCGCCACTT,779
14,TCTGGGGGAGGGGAAGGATGTGGTTTGCAGAGCGGA,873
15,GGGGCGGCTTCCGGCGGCGTGACCTGACCGCAAGAG,995
16,AGGTGGGAGGAAGTTCCTACCCCGGCGCGGTGTGCA,625
17,TCTAGTTCTGGTTTCCGGACCGCATTCGGAACTAGA,1000
18,GTGCTAGGACACAGGAAGCGATACCACAAAGAACAT,3200
19,CTTCTGGCGGAAGCGGCACAAGCCGCAGTACAGCGC,1070
20,TATGGGGCCGGAAGCCATTCACCACAAACACTGTGT,2430

row,Sequence,ETS1 binding intensity
1,GGAGCAGGAAGCGTCGCCGGGGGGCCCACAAGGGTA,528
2,CTTGCTTGAGTCACAGGAAACCACTCAGAGGCTAAC,2600
3,TCTGTTCTTCCTTTTCCTGTGCGGTGTGCCCCAAAC,628
4,TTGATTGGAGCAGGATGTGGTCAGAACAGTATGCAG,3190
5,CCCTCAGCGGAAGTGGAAGCTGTGGTTTCCAAAGGC,4750
6,GCACCGTGGCACTTCCGCGAGCGCCGCAGGCCCTGC,461
7,GAGGCCCAGGATGTGGCTGGAGGCCTGTGGTGGGAC,630
8,GGGACGGGGAGGGCAGGATGTGGTCGCTCTTCCCTC,3320
9,GTTGCCCCACTTCCTGCCAGTGGTTTTTGGTTGGCC,2660
10,GGCTTCCGGCGGGGTACCCTCCTCTGTGGGCGGGGC,563
11,GGGAGGCCCCATCCTGTGTGGCTGTGGCTTTTGCCT,414
12,CTCGTGGGTGCCGGAAGTGGAGGCGGTTGGTGGGGT,15200
13,CGAGTAGAGATAGCAGGAAGTGGTTTATTCTGAGGT,6000
14,CCCGCCGGAAGGACGCGTCTGCGTCTCTGCGGCGAG,680
15,TTTAGACACCGCTTCCTGCCACAAGCCCAAGACTTA,758
16,TGATCAGCAAAAGGAAGTGGTTAACATGGCCCAGAA,1540
17,ACGCTGGAATCGCGGAAACCGCCGGTGCACGTTGGA,531
18,ACAGGAAACTAAAATAAGAACAGAAAACCAAGACAG,865
19,CTGGGGAGGAAGCCTGAGGTGTGTGGTTTTGTTAAC,374
20,TCCTCCATGCAGGAAAACCTCTGTGGTCTGGGAGCT,438
